Assay results: PMC11062922 (Nature Chemical Biology, 2023)
Like-named read-outs stand apart in the source and are kept apart here.

Assays:
Details in all cases: read-out: apparent Kd, n = 1
[1] = test system: CLK4
[2] = test system: FER
[3] = test system: FLT4
[4] = compound concentrations:100 nM and 1000 nM (sheet 'Lestaurtinib' of Supplementary Table 1),run:Lestaurtinib_03260_R1,Plate:MR033
[5] = compound concentrations:100 nM and 1000 nM (sheet 'Lestaurtinib' of Supplementary Table 1),run:Lestaurtinib_03260_R2,Plate:MR033
[6] = compound concentrations:100 nM and 1000 nM (sheet 'Lestaurtinib' of Supplementary Table 1),run:Lestaurtinib_03260_R3,Plate:MR033
[7] = compound concentrations:100 nM and 1000 nM (sheet 'Lestaurtinib' of Supplementary Table 1),run:Lestaurtinib_02339_R1,Plate:MR001
[8] = compound concentrations:100 nM and 1000 nM (sheet 'Lestaurtinib' of Supplementary Table 1),run:Lestaurtinib_02339_R2,Plate:MR001
[9] = compound concentrations:100 nM and 1000 nM (sheet 'Lestaurtinib' of Supplementary Table 1),run:Lestaurtinib_02364_R2,Plate:MR002
[10] = compound concentrations:100 nM and 1000 nM (sheet 'Lestaurtinib' of Supplementary Table 1),run:Lestaurtinib_02367_R2,Plate:MR003
[11] = compound concentrations:100 nM and 1000 nM (sheet 'Lestaurtinib' of Supplementary Table 1),run:Lestaurtinib_02367_R3,Plate:MR003
[12] = compound concentrations:100 nM and 1000 nM (sheet 'Lestaurtinib' of Supplementary Table 1),run:Lestaurtinib_02381_R1,Plate:MR004
[13] = compound concentrations:100 nM and 1000 nM (sheet 'Lestaurtinib' of Supplementary Table 1),run:Lestaurtinib_02381_R2,Plate:MR004
[14] = compound concentrations:100 nM and 1000 nM (sheet 'Lestaurtinib' of Supplementary Table 1),run:Lestaurtinib_02437_R2,Plate:MR007
[15] = compound concentrations:100 nM and 1000 nM (sheet 'Lestaurtinib' of Supplementary Table 1),run:Lestaurtinib_02438_R1,Plate:MR008

Which results are given for Lestaurtinib?
potency estimated from few doses [1, 4]: 95 nM; potency estimated from few doses [1, 5]: 130 nM; potency estimated from few doses [1, 6]: 60.5 nM; potency estimated from few doses [2, 7]: 361 nM; potency estimated from few doses [2, 8]: 254 nM; potency estimated from few doses ([2]; compound concentrations:100 nM and 1000 nM (sheet 'Lestaurtinib' of Supplementary Table 1),run:Lestaurtinib_02339_R3,Plate:MR001): 336 nM; potency estimated from few doses ([2]; compound concentrations:100 nM and 1000 nM (sheet 'Lestaurtinib' of Supplementary Table 1),run:Lestaurtinib_02364_R1,Plate:MR002): 298 nM; potency estimated from few doses [2, 9]: 396 nM; potency estimated from few doses ([2]; compound concentrations:100 nM and 1000 nM (sheet 'Lestaurtinib' of Supplementary Table 1),run:Lestaurtinib_02367_R1,Plate:MR003): 327 nM; potency estimated from few doses [2, 10]: 319 nM; potency estimated from few doses [2, 11]: 310 nM; potency estimated from few doses [2, 12]: 385 nM; potency estimated from few doses [2, 13]: 362 nM; potency estimated from few doses ([2]; compound concentrations:100 nM and 1000 nM (sheet 'Lestaurtinib' of Supplementary Table 1),run:Lestaurtinib_02381_R3,Plate:MR004): 336 nM; potency estimated from few doses ([2]; compound concentrations:100 nM and 1000 nM (sheet 'Lestaurtinib' of Supplementary Table 1),run:Lestaurtinib_02407_R3,Plate:MR005): 459 nM; potency estimated from few doses ([2]; compound concentrations:100 nM and 1000 nM (sheet 'Lestaurtinib' of Supplementary Table 1),run:Lestaurtinib_02422_R3,Plate:MR006): 307 nM; potency estimated from few doses [2, 14]: 347 nM; potency estimated from few doses ([2]; compound concentrations:100 nM and 1000 nM (sheet 'Lestaurtinib' of Supplementary Table 1),run:Lestaurtinib_02437_R3,Plate:MR007): 30.6 nM; potency estimated from few doses [2, 15]: 352 nM; potency estimated from few doses ([2]; compound concentrations:100 nM and 1000 nM (sheet 'Lestaurtinib' of Supplementary Table 1),run:Lestaurtinib_02438_R2,Plate:MR008): 345 nM; potency estimated from few doses ([2]; compound concentrations:100 nM and 1000 nM (sheet 'Lestaurtinib' of Supplementary Table 1),run:Lestaurtinib_02438_R3,Plate:MR008): 356 nM; potency estimated from few doses ([2]; compound concentrations:100 nM and 1000 nM (sheet 'Lestaurtinib' of Supplementary Table 1),run:Lestaurtinib_02443_R1,Plate:MR009): 347 nM; potency estimated from few doses ([2]; compound concentrations:100 nM and 1000 nM (sheet 'Lestaurtinib' of Supplementary Table 1),run:Lestaurtinib_02443_R2,Plate:MR009): 358 nM; potency estimated from few doses ([2]; compound concentrations:100 nM and 1000 nM (sheet 'Lestaurtinib' of Supplementary Table 1),run:Lestaurtinib_02473_R2,Plate:MR010): 343 nM; potency estimated from few doses ([2]; compound concentrations:100 nM and 1000 nM (sheet 'Lestaurtinib' of Supplementary Table 1),run:Lestaurtinib_02482_R1,Plate:MR011): 406 nM; potency estimated from few doses ([2]; compound concentrations:100 nM and 1000 nM (sheet 'Lestaurtinib' of Supplementary Table 1),run:Lestaurtinib_02482_R2,Plate:MR011): 336 nM; potency estimated from few doses ([2]; compound concentrations:100 nM and 1000 nM (sheet 'Lestaurtinib' of Supplementary Table 1),run:Lestaurtinib_02487_R1,Plate:MR012): 221 nM; potency estimated from few doses ([2]; compound concentrations:100 nM and 1000 nM (sheet 'Lestaurtinib' of Supplementary Table 1),run:Lestaurtinib_02496_R1,Plate:MR013): 306 nM; potency estimated from few doses ([2]; compound concentrations:100 nM and 1000 nM (sheet 'Lestaurtinib' of Supplementary Table 1),run:Lestaurtinib_02566_R1,Plate:MR014): 269 nM; potency estimated from few doses ([2]; compound concentrations:100 nM and 1000 nM (sheet 'Lestaurtinib' of Supplementary Table 1),run:Lestaurtinib_02572_R2,Plate:MR015): 259 nM; potency estimated from few doses ([2]; compound concentrations:100 nM and 1000 nM (sheet 'Lestaurtinib' of Supplementary Table 1),run:Lestaurtinib_02572_R3,Plate:MR015): 447 nM; potency estimated from few doses ([2]; compound concentrations:100 nM and 1000 nM (sheet 'Lestaurtinib' of Supplementary Table 1),run:Lestaurtinib_02584_R1,Plate:MR017): 332 nM; potency estimated from few doses ([2]; compound concentrations:100 nM and 1000 nM (sheet 'Lestaurtinib' of Supplementary Table 1),run:Lestaurtinib_02584_R3,Plate:MR017): 351 nM; potency estimated from few doses ([2]; compound concentrations:100 nM and 1000 nM (sheet 'Lestaurtinib' of Supplementary Table 1),run:Lestaurtinib_02601_R2,Plate:MR018): 394 nM; potency estimated from few doses ([2]; compound concentrations:100 nM and 1000 nM (sheet 'Lestaurtinib' of Supplementary Table 1),run:Lestaurtinib_02601_R3,Plate:MR018): 42.4 nM; potency estimated from few doses ([2]; compound concentrations:100 nM and 1000 nM (sheet 'Lestaurtinib' of Supplementary Table 1),run:Lestaurtinib_02606_R2,Plate:MR019): 83.6 nM; potency estimated from few doses ([2]; compound concentrations:100 nM and 1000 nM (sheet 'Lestaurtinib' of Supplementary Table 1),run:Lestaurtinib_02606_R3,Plate:MR019): 355 nM; potency estimated from few doses ([2]; compound concentrations:100 nM and 1000 nM (sheet 'Lestaurtinib' of Supplementary Table 1),run:Lestaurtinib_02624_R3,Plate:MR020): 365 nM; potency estimated from few doses ([2]; compound concentrations:100 nM and 1000 nM (sheet 'Lestaurtinib' of Supplementary Table 1),run:Lestaurtinib_02724_R2,Plate:MR021): 436 nM; potency estimated from few doses ([2]; compound concentrations:100 nM and 1000 nM (sheet 'Lestaurtinib' of Supplementary Table 1),run:Lestaurtinib_02748_R1,Plate:MR024): 268 nM; potency estimated from few doses ([2]; compound concentrations:100 nM and 1000 nM (sheet 'Lestaurtinib' of Supplementary Table 1),run:Lestaurtinib_02748_R3,Plate:MR024): 278 nM; potency estimated from few doses ([2]; compound concentrations:100 nM and 1000 nM (sheet 'Lestaurtinib' of Supplementary Table 1),run:Lestaurtinib_02752_R1,Plate:MR025): 356 nM; potency estimated from few doses ([2]; compound concentrations:100 nM and 1000 nM (sheet 'Lestaurtinib' of Supplementary Table 1),run:Lestaurtinib_02752_R2,Plate:MR025): 297 nM; potency estimated from few doses ([2]; compound concentrations:100 nM and 1000 nM (sheet 'Lestaurtinib' of Supplementary Table 1),run:Lestaurtinib_02752_R3,Plate:MR025): 327 nM; potency estimated from few doses ([2]; compound concentrations:100 nM and 1000 nM (sheet 'Lestaurtinib' of Supplementary Table 1),run:Lestaurtinib_02765_R1,Plate:MR026): 564 nM; potency estimated from few doses ([2]; compound concentrations:100 nM and 1000 nM (sheet 'Lestaurtinib' of Supplementary Table 1),run:Lestaurtinib_02765_R2,Plate:MR026): 481 nM; potency estimated from few doses ([2]; compound concentrations:100 nM and 1000 nM (sheet 'Lestaurtinib' of Supplementary Table 1),run:Lestaurtinib_02765_R3,Plate:MR026): 549 nM; potency estimated from few doses ([2]; compound concentrations:100 nM and 1000 nM (sheet 'Lestaurtinib' of Supplementary Table 1),run:Lestaurtinib_02766_R1,Plate:MR027): 277 nM; potency estimated from few doses ([2]; compound concentrations:100 nM and 1000 nM (sheet 'Lestaurtinib' of Supplementary Table 1),run:Lestaurtinib_02766_R2,Plate:MR027): 25.3 nM; potency estimated from few doses ([2]; compound concentrations:100 nM and 1000 nM (sheet 'Lestaurtinib' of Supplementary Table 1),run:Lestaurtinib_02766_R3,Plate:MR027): 321 nM; potency estimated from few doses ([2]; compound concentrations:100 nM and 1000 nM (sheet 'Lestaurtinib' of Supplementary Table 1),run:Lestaurtinib_02795_R1,Plate:MR022): 454 nM; potency estimated from few doses ([2]; compound concentrations:100 nM and 1000 nM (sheet 'Lestaurtinib' of Supplementary Table 1),run:Lestaurtinib_02795_R2,Plate:MR022): 356 nM; potency estimated from few doses ([2]; compound concentrations:100 nM and 1000 nM (sheet 'Lestaurtinib' of Supplementary Table 1),run:Lestaurtinib_02795_R3,Plate:MR022): 372 nM; potency estimated from few doses ([2]; compound concentrations:100 nM and 1000 nM (sheet 'Lestaurtinib' of Supplementary Table 1),run:Lestaurtinib_02802_R2,Plate:MR029): 296 nM; potency estimated from few doses ([2]; compound concentrations:100 nM and 1000 nM (sheet 'Lestaurtinib' of Supplementary Table 1),run:Lestaurtinib_02802_R3,Plate:MR029): 12.4 nM; potency estimated from few doses ([2]; compound concentrations:100 nM and 1000 nM (sheet 'Lestaurtinib' of Supplementary Table 1),run:Lestaurtinib_03172_R2,Plate:MR031): 386 nM; potency estimated from few doses ([2]; compound concentrations:100 nM and 1000 nM (sheet 'Lestaurtinib' of Supplementary Table 1),run:Lestaurtinib_03172_R3,Plate:MR031): 315 nM; potency estimated from few doses ([2]; compound concentrations:100 nM and 1000 nM (sheet 'Lestaurtinib' of Supplementary Table 1),run:Lestaurtinib_03252_R2,Plate:MR032): 25 nM; potency estimated from few doses [2, 4]: 469 nM; potency estimated from few doses [2, 5]: 487 nM; potency estimated from few doses [2, 6]: 351 nM; potency estimated from few doses [3, 7]: 345 nM; potency estimated from few doses [3, 8]: 300 nM; potency estimated from few doses [3, 9]: 289 nM; potency estimated from few doses ([3]; compound concentrations:100 nM and 1000 nM (sheet 'Lestaurtinib' of Supplementary Table 1),run:Lestaurtinib_02364_R3,Plate:MR002): 199 nM; potency estimated from few doses [3, 10]: 462 nM; potency estimated from few doses [3, 11]: 74.5 nM; potency estimated from few doses [3, 12]: 202 nM; potency estimated from few doses [3, 13]: 158 nM; potency estimated from few doses ([3]; compound concentrations:100 nM and 1000 nM (sheet 'Lestaurtinib' of Supplementary Table 1),run:Lestaurtinib_02407_R2,Plate:MR005): 157 nM; potency estimated from few doses ([3]; compound concentrations:100 nM and 1000 nM (sheet 'Lestaurtinib' of Supplementary Table 1),run:Lestaurtinib_02422_R1,Plate:MR006): 289 nM; potency estimated from few doses ([3]; compound concentrations:100 nM and 1000 nM (sheet 'Lestaurtinib' of Supplementary Table 1),run:Lestaurtinib_02422_R2,Plate:MR006): 26 nM; potency estimated from few doses ([3]; compound concentrations:100 nM and 1000 nM (sheet 'Lestaurtinib' of Supplementary Table 1),run:Lestaurtinib_02437_R1,Plate:MR007): 520 nM; potency estimated from few doses [3, 14]: 1240 nM; potency estimated from few doses [3, 15]: 25.6 nM
